Screens: PubChem BioAssay, Broad Institute
These entries were drawn from the full list.
aSyn 5UTR act – Activators via SNCA 5'UTR binding, MLPCN. alpha-synuclein 5'UTR reporter, activators screen. activity score, % (tested at 7.5 µM), hits read low. 7.1% of 300,000 active; in the data active = activity score below about -60%
* hit, by the source's call.

SMILES | aSyn 5UTR act
Fc1cccc2sc(Nc3nc4cc5c(cc4s3)OCCO5)nc12 | -78*
O=C(c1ccc2nc(Cc3ccccc3F)oc2c1)N1CCCC1 | -150*
Cc1ccc(N(CC(=O)Nc2ccc(-c3nc4ccc(C)cc4s3)cc2)S(C)(=O)=O)cc1 | -203*
Cc1cc(C)c(O)c(-c2cc(C(=O)Nc3cccnc3)[nH]n2)c1 | -108*
O=C(NC(=S)Nc1ccccc1O)c1ccccc1Cl | -127*
CCOC(=O)Nc1sc2c(c1C#N)CCCC2 | -123*
Cc1ccc(C(=O)N/N=C2\SCC(=O)N2c2cc(C)ccc2C)cc1 | -94*
Cc1ccc(N=Nc2ccc(O)c(/C=N\NC(=O)c3ccc(N)cc3)c2)cc1C | 58
CCOC(=O)c1ccc(NC(=S)Nc2cccc(N)n2)cc1 | -147*
Clc1ccccc1N1CCN(Cc2c[nH]c3ccccc23)CC1 | 64
CC(C)(C)c1ccc(S(=O)(=O)CCc2ccccn2)cc1 | -96*
Clc1ccc(/C=N\Nc2ccccc2)cc1 | -67*
Fc1ccc(SCCc2ccccn2)cc1 | -97*
c1ccc2oc(-c3csc(NCC4CCCO4)n3)cc2c1 (stereo unspecified) | -110*
COc1cc(/C=N/NC(=O)Nc2ccccc2)ccc1OC(C)=O | -188*
O=C(CC1C(=O)NCCN1Cc1ccc(F)cc1Cl)NCc1ccon1 (stereo unspecified) | -68*
[O-][n+]1onc2c3cc(-c4ccccc4)nnc3ccc21 | -100*
CCCCSc1nnc2c(n1)[nH]c1ccccc12 | -135*
CC(/C=N/NC(=O)CN1CCN(Cc2ccc(Cl)cc2)CC1)=C\c1ccco1 | -87*
Clc1ccc(-n2ncc3c(NCc4ccccn4)ncnc32)cc1 | -123*
Fc1ccc(COc2cccc3cccnc23)cc1 | -141*
Cc1cc(NCCCn2ccnc2)n2nc(C)c(-c3ccccc3)c2n1 | -140*
O=C(Nc1ccc2ccccc2c1)c1cccc(F)c1 | -117*
O=C(COc1ccc(Br)cc1Cl)c1ccc[nH]1 | -69*
Cc1cnc(NC(=O)Nc2ccc(Cl)cc2)s1 | -187*
SMILES | aSyn 5UTR act
CC(=O)c1c(C)[nH]c(C(=O)Nc2cc(C)cc(C)c2)c1C | -78*
O=C(COc1ccccc1)Nc1ccc2c(c1)nc1n2CCSC1 | -125*
Cc1ccc(NC(=O)C2C3CCCCC32)cc1[N+](=O)[O-] (stereo unspecified) | -99*
Cc1ccc(C2=NCN(c3ccc(C(=O)O)cc3)C(=S)N2)cc1 | -117*
CCOc1ccc2nc(SCc3ccccc3C#N)sc2c1 | -220*
Cc1ccn2cc(-c3cccc(NC(=O)c4ccccc4)c3)nc2c1 | -82*
O=C(CCN1C(=O)/C(=C/c2ccccc2F)SC1=S)NC1C=CS(=O)(=O)C1 (stereo unspecified) | -62*
CCc1cccc(NC(=S)N2CCC(c3ccccc3)C2)c1 (stereo unspecified) | -88*
CC(=O)Oc1cc(O)c2c(=O)c(OC(C)=O)c(-c3ccc(OC(C)=O)c(OC(C)=O)c3)oc2c1 | -116*
CCCc1cc(=O)n2[nH]c(-c3ccc(Br)cc3)cc2n1 | -87*
CC(=O)Nc1cc(-c2nc3ccccc3o2)ccc1Cl | -77*
Nc1nn2cc(-c3ccc(Br)cc3)nc2c2ccccc12 | -165*
Cn1c(O)c(N=Nc2ccccc2[N+](=O)[O-])c2ccccc21 | -65*
Oc1ccc(Br)cc1-c1ccnn1-c1ccccc1 | -114*
CN(C)c1ccc(C(CN)c2c[nH]c3ccccc23)cc1 (stereo unspecified) | -97*
COC(=O)c1ccc(OCC(=O)c2ccccc2)cc1 | -133*
COc1ccc(C(=O)Cc2cc3cccc(OC)c3oc2=O)cc1 | -79*
Cc1nc2cc(N3CCCCC3)c(NC(=O)c3ccncc3)cc2c(=O)n1Cc1ccc(Cl)cc1 | 62
O=C(/C=C/c1ccc(Cl)c(Cl)c1)NC1=NCCS1 | -104*
Cc1cc(C)nc(N/N=C/c2ccccc2)n1 | -73*
CCOc1ncccc1C(=O)Nc1ccc2nc(C)sc2c1 | -75*
Cc1nn(-c2ccc(N3CCCCC3)nn2)c(C)c1CCC(=O)Nc1ccc(F)cc1 | -90*
S=C(NCc1ccccn1)Nc1ccccc1Cl | -115*
c1ccc(Nc2nc(-c3ccccn3)cs2)cc1 | -145*
NC(=O)c1sc2nc(-c3ccccc3)ccc2c1N | -73*
SMILES | aSyn 5UTR act
COc1ccc(CSc2nnc(C)s2)cc1F | -127*
CCC(C)Nc1nc(N)c([N+](=O)[O-])c(Nc2ccccc2OC)n1 (stereo unspecified) | 60
NNC(=O)c1cccc(COc2ccc3c(c2)CCC3)c1 | 71
COc1ccc(C(=O)NNC(=S)Nc2ccccc2)cc1 | -207*
COc1ccc(/C(N)=N/OC(=O)c2cccs2)cc1OC | -186*
Cc1cc(C(=O)N/N=C/c2cc(N=Nc3ccccc3)ccc2O)n[nH]1 | 66
O=C(c1ccccc1)c1coc2c1C(=O)c1ccccc1C2=O | -80*
O=C(Nc1ccccc1)Nc1ccc(F)cc1F | -115*
Fc1ccc(-c2csc(/C=C/c3ccc4c(c3)OCO4)n2)cc1 | -186*
Cn1nnc(NC(=O)c2ccc3ccccc3c2)n1 | -63*
CCN(C(=O)CSc1nnc(Cn2nnc3ccccc32)o1)c1nc(-c2ccccc2)cs1 | -105*
N#C/C(=C\c1ccc(-c2nc3ccccc3s2)o1)C(N)=O | -71*
Cn1c(=NC(=O)c2ccccc2[N+](=O)[O-])sc2cccc(F)c21 | -110*
O=C1CCCC/C1=C/Nc1ccc2c(c1)OCO2 | -139*
O=[N+]([O-])c1ccc(/C=C/c2nc3ccc([N+](=O)[O-])cc3[nH]2)cc1 | -165*
Cc1ccc(C=Nc2ccccc2C(N)=O)o1 | -154*
O=C(Nc1nc(-c2ccncc2)cs1)c1ccco1 | -86*
CC1CCN(c2ccc(-c3cccc(NC(=O)C(F)(F)F)c3)nn2)CC1 | 103
Cc1ccc(N=Cc2cccc(O)c2O)c(C)c1 | -62*
CC(C)(C)NC(=S)NNC(=O)c1cccc(Br)c1 | -121*
CCc1cc2c(=O)n(CC(C)C)cnc2s1 | -101*
COc1ccc(OCc2cccc(C(=O)NN)c2)cc1 | 67
O=C(OCC(=O)N1CCOCC1)c1ccccc1Cc1ccccc1 | -183*
CC(=O)c1ccc(OCc2ncc(C(F)(F)F)cc2Cl)cc1 | -81*
O=C(c1ccc(Br)s1)N1CCc2ccccc2C1 | -65*
SMILES | aSyn 5UTR act
O=C(c1cc(-c2cccc(O)c2)on1)N1CCCCCC1 | -119*
CC(C)C[C@H](NC(=O)c1nc[nH]c1C(=O)N[C@@H](CC(C)C)C(=O)OC(C)(C)C)C(=O)OCc1ccccc1 | 61
CSC1=NC(C)(C)CC2(C)Nc3ccccc3N12 (stereo unspecified) | -88*
O=C(NC(=S)Nc1ccc2cn[nH]c2c1)c1ccccc1 | -173*
O=C(Nc1cc2c(cc1Br)OCCCO2)c1ccccc1 | -104*
CCOc1ccc2[nH]c(C(=O)N/N=C/c3ccccc3OC)cc2c1 | -116*
Nc1c(C(=O)Nc2ccc3c(c2)OCCO3)nnn1Cc1cccc(Br)c1 | -163*
Cc1ccccc1C(=O)Nc1ccc(Cl)cn1 | -114*
O=C1CC(c2ccccc2F)c2cc3c(cc2N1)CCC3 (stereo unspecified) | 65
CCc1nnc(NC(=O)c2ccc(S(=O)(=O)N(C)c3ccccc3)cc2)o1 | 56
Nc1ccc2nc(-c3cccs3)[nH]c2c1 | -156*
O=C(c1ccc(-c2ccc([N+](=O)[O-])cc2Cl)o1)N1CCOCC1 | -135*
Cc1ccc(NC(=O)c2[nH]cnc2C(=O)NN)cc1 | -65*
COc1ccc2c(c1)CCc1c(C(=O)NCc3cccnc3)noc1-2 | -91*
CC(=O)c1cccc(NC(=O)c2ccc3c(c2)OCO3)c1 | -128*
C#CC[N+](C)(C)CCCCCCCCCC | 75
O=C(Nc1ccc(N2CCOCC2)c(Cl)c1)c1ccccc1Cl | -66*
CCOc1cccc(C(=O)NC(=S)Nc2ccccc2)c1 | -184*
